In general, IC50 refers to the concentration that gives 50% inhibition.

Molecules are shown by their SMILES. Out of some 2,200 compounds screened, about 1,200 (55%) were called active. Cut-off not given; nearly all actives show IC50 up to about 92 µM. The set was probably picked from earlier hits. Some of the results follow.

The nature of this assay: counter assay for TAg ATPase ADP read-out – biochemical, ADP-Hunter, fluorescence, counter-screen (AID 2501).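 Further: purified T antigen ATPase.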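 On inhibition: higher means more inhibition.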 To be noted: series mostly up to 100 µM. Background: The purpose of a counterscreen is to sort out artefacts and off-target activity.
With `COc1cc(Cn2nnc3ccccc32)ccc1O`, the 50% inhibitory concentration (IC50) was 3.65 µM (active).
For `CCOc1cc(NC2CS(=O)(=O)CC2O)c(OCC)cc1NC(=O)c1ccccc1` (stereo unspecified) the value was 4.18 µM (active); for `N=C1/C(=C\c2ccc(SCc3ccco3)o2)C(=O)N=C2SC=NN12`, “inactive”; for `Nc1ccc(-c2nc3cc(N)ccc3n2CCO)cc1`, 9.16 µM (active).
For `Cc1ccc(C(=O)N2CCN3C(=O)c4ccccc4C23c2ccccc2)cc1` (stereo unspecified) the value was “inactive”.
As for `CSc1cccc(NC(=O)CN2C(=O)c3ccccc3S2(=O)=O)c1`, the entry is “inactive”.
Regarding `c1ccc(-c2ccc3c(c2)NCCN3)cc1`, the IC50 was 7.7 µM (active).
Regarding `O=C(c1cc(F)ccc1F)C1CCCN(C(=O)c2ccc(F)cc2Cl)C1` (stereo unspecified), the IC50 entry was “inactive”.
In the case of `O/N=C(\c1ccc2c(c1)OCCO2)C1CCCCC1`, the IC50 entry was “inactive”.
As for `COc1cc(C(=O)Nc2ccc(N(C)C)cc2)cc(OC)c1OC`, the figure is 5.06 µM (active); as for `CC1=NN(c2cccc(C(=O)O)c2)C(=O)/C1=C\C=C\c1ccco1`, “inactive”; as for `O=C(N/N=C/c1ccc(OC(=O)c2ccco2)cc1)c1ccc[n+]([O-])c1`, 41.7 µM (active).
As for `CCc1c(C)nc2ncnn2c1N1CCCC(C(=O)Nc2cc(F)ccc2C)C1` (stereo unspecified), the entry is “inactive”; as for `Cc1nc2cc(NCc3nc4ccccc4n3Cc3ccccc3)ccc2n1C`, “inactive”; as for `CC(=O)c1cc2c(O)c(O)ccc2o1`, 7.04 µM (active).
For `CCOC(=O)c1ccc(N/C=C/C(=O)C(C)(C)C)cc1` the value was “inactive”.
With `COc1cc(/C=N/NS(=O)(=O)c2ccc(C)c([N+](=O)[O-])c2)ccc1O`, the IC50 is 8.36 µM (active).
For `Nc1ccc(C(=O)Nc2ccccc2C(=O)O)cc1` the value was “inactive”.
As for `O=C1NC(=S)SC1=C1CCCC1`, the entry is “inactive”.
For `CC1(C)CC(=O)C=C(NCCc2ccccc2)C1` the value was “inactive”.
With `COc1cc(C=C(C(C)=O)C(C)=O)ccc1O`, the IC50 is 3.76 µM (active).
As for `COc1cc(/C=N/NC(=O)CC2C(=O)NN=C2C)ccc1O` (stereo unspecified), the figure is 5.63 µM (active); as for `CCOc1cc(C(c2c(C)[nH][nH]c2=O)c2c(C)[nH][nH]c2=O)ccc1OC(=O)c1cccc([N+](=O)[O-])c1`, 28.9 µM (active); as for `Cc1ccc(/C=C2/SC(=O)NC2=S)o1`, 4.25 µM (active).
For `C=C(CC)C(=O)c1ccc(OCC(=O)O)c(Cl)c1Cl` the value was “inactive”.
For `CCOc1cc(/C=N/Nc2nc(-c3cccs3)c(NC(C)=O)s2)ccc1O` the value was 9.71 µM (active).
`COc1ccc(S(=O)(=O)Nc2c(O)ccc3ccccc23)cc1OC`: the IC50 is 54.9 µM (active).
As for `Cc1ccc(NC(NC(=O)Cc2ccccc2)C(Cl)(Cl)Cl)cc1` (stereo unspecified), the entry is “inactive”; as for `CC(C)c1ccc(CNc2nnnn2C)cc1`, “inactive”; as for `Cc1cc(/C=N/Nc2ccc([N+](=O)[O-])cn2)c(C)n1-c1ccc(C(=O)O)cc1`, “inactive”.
For `Cc1cc(C)nc(SCc2cc(=O)c(OC(=O)c3ccc(S(=O)(=O)N4CCCC4)cc3)co2)n1` the value was “inactive”.
As for `O=S(=O)(c1cccs1)N1CN(CC2CCCO2)c2nc3ccccc3nc21` (stereo unspecified), the entry is “inactive”.
Regarding `O=C(c1nnsc1S(=O)c1ccc(Cl)cc1)N1CCOCC1` (stereo unspecified), the IC50 entry was “inactive”.
`Fc1ccccc1CSc1nnnn1-c1ccc2c(c1)OCO2`: the IC50 entry was “inactive”.
For `NC(=O)[C@@H]1CCCCNc2c(I)cc([N+](=O)[O-])cc2C(=O)N[C@@H](CCC(=O)O)C(=O)N[C@@H](CO)C(=O)N1` the value was “inactive”; for `O=C(CSc1nc2ccccc2n1CCc1ccccc1)c1ccc(O)c(O)c1`, 43.4 µM (active); for `CC(=O)NS(=O)(=O)c1ccc(N=c2ssc3c2-c2cc(C)ccc2NC3(C)C)cc1`, 74.3 µM (active).
As to `COc1cc(CNc2ccc(N3CCOCC3)cc2)ccc1OCC(=O)NC(C)(C)C`, the IC50 was 4.7 µM (active).
For `CC1=C(C)CS(=O)N(S(=O)(=O)c2ccc(Cl)cc2)C1` (stereo unspecified) the value was “inactive”; for `COc1cc(N2C(=O)C=CC2=O)c(OC)cc1Cl`, “inactive”.
As for `NNC(=O)c1cc(-c2ccccc2)sc1N`, the IC50 was 8.67 µM (active).
Take `OC(COc1ccc2cc(Br)ccc2c1)CN1CCCC1` (stereo unspecified): the IC50 entry was “inactive”.
As for `COc1cc(/C(C)=N/NC(=O)CSc2nnc(C)s2)ccc1O`, the IC50 was 8.44 µM (active).
For `Cc1ccc(S(=O)(=O)N2CCN(CC(=O)N/N=C\c3ccc(O)c(O)c3)CC2)cc1` the value was 3.2 µM (active); for `CN1CC(C(=O)O)Cc2c1ccc1ccccc21` (stereo unspecified), 8.64 µM (active).
As for `CCN(CC)c1ccc(NC(=O)C2CC(=O)N(Cc3ccccc3)C2)cc1` (stereo unspecified), the figure is 5.88 µM (active); as for `CCCc1nc2ccccc2c(=O)n1/N=C/c1ccc(O)c(O)c1`, 10.5 µM (active).
As for `O=C1/C(=N/n2cnnc2)c2ccccc2N1Cc1ccccc1`, the entry is “inactive”.
On to `C/C(=N\NC(=O)c1csc(C)c1C)c1ccc(C)s1`, for which the IC50 result is “inactive”.
Regarding `CCCCC(=O)OCC(=O)c1[nH]c(C)c(C(=O)OCC)c1C`, the IC50 entry was “inactive”.
As for `CCn1c(SCC(=O)Nc2ccccc2C)nnc1-c1ccccc1O`, the entry is “inactive”; as for `CCOc1cccc(=O)c2c(C)n(Cc3ccco3)c(C)c12`, “inactive”.
As for `CN(C)c1ccc(NC(=O)CC2NCCNC2=O)cc1` (stereo unspecified), the figure is 4.71 µM (active); as for `COc1cc(OC)c(C2CC(=O)N3CN(c4ccccc4C)CSC3=C2C#N)cc1OC` (stereo unspecified), “inactive”.
For `O=C(Nc1ccc(Nc2ccccc2)cc1)N1CCOCC1` the value was 3.84 µM (active).
Consider `Cc1ccsc1C=Nc1ccc(O)cc1`, for which the 50% inhibitory concentration (IC50) was 5.76 µM (active).
As for `COc1ccc(OC)c(C2C(C(=O)c3ccc(C)o3)=C(O)C(=O)N2CCN2CCOCC2)c1` (stereo unspecified), the entry is “inactive”; as for `COc1ccccc1NC(=O)c1c([N+](=O)[O-])cnn1C`, “inactive”.
As for `CN(C)c1ccc(NS(=O)(=O)c2ccc(Cl)cc2)cc1`, the figure is 5.63 µM (active); as for `CN1CCN(S(=O)(=O)c2ccc3c(c2)NC(=O)C2CCCN32)CC1` (stereo unspecified), “inactive”.
For `O=C1CC(c2ccco2)CC(O)=C1C=Nc1cc(Cl)cc(Cl)c1` (stereo unspecified) the value was “inactive”; for `COc1ccc(N2CCN(c3cc(=O)n(Cc4ccc(F)cc4)c(=O)[nH]3)CC2)cc1`, “inactive”; for `COc1ccc2c(c1)-c1nc(/N=C/c3ccc(O)c(OC)c3)sc1CC2`, 3.97 µM (active).
`COc1ccc(N2CSC3=C(C#N)C(c4ccc(OC)c(OC)c4)CC(=O)N3C2)c(OC)c1` (stereo unspecified): the IC50 was 24.8 µM (active).
As for `COc1cc(/C=N/NC(=O)c2cccc([N+](=O)[O-])c2)ccc1O`, the figure is 2.38 µM (active); as for `O=C(O)CN1C(=O)/C(=C\c2cc([N+](=O)[O-])ccc2OCc2ccccc2Cl)SC1=S`, “inactive”; as for `COc1cc([C@@H]2Oc3cc(C4Oc5cc(O)cc(O)c5C(=O)[C@H]4O)ccc3O[C@H]2CO)ccc1O` (stereo partly specified), 31.4 µM (active).
As for `COc1cccc(N2CC(=O)Nc3c(oc4nc(-c5ccccc5)cc(C)c34)C2=O)c1`, the entry is “inactive”.
In the case of `COc1ccc(NC2CCCN(Cc3cccc4cnccc34)C2)cc1OC` (stereo unspecified), the 50% inhibitory concentration (IC50) is 8.39 µM (active).
As for `Cc1cc(=O)c2ccccc2s1`, the entry is “inactive”; as for `Nc1cnc(Nc2ccc(Br)cc2)nc1N`, 12.1 µM (active); as for `Cc1nc2ccc(N=NN(C)C)cc2[nH]1`, “inactive”.
As for `COC(=O)/C=C/c1ccc(OC(=O)OC)c(OC(=O)OC)c1`, the figure is 8.79 µM (active).
As for `Oc1ccc(/C=N/Nc2nccnc2Cl)c(O)c1`, the figure is 11.8 µM (active).
Take `ClC(Cl)(c1nnnn1-c1ccccc1)c1nnnn1-c1ccccc1`: the IC50 result is “inactive”.
As for `Cc1cc2c(N=O)c(NO)ccc2[nH]1`, the figure is 24.4 µM (active).
For `O=C1/C(=C/c2ccco2)SC(=S)N1CCC(=O)N1CCCCC1CCO` (stereo unspecified) the value was “inactive”; for `O=C(O)c1cc(-c2ccco2)nc2ccc(Br)cc12`, “inactive”; for `O=C(NC(=S)Nc1ccc(O)cc1)c1cncc(Br)c1`, 3.94 µM (active).
As for `COCCNC(=O)Nc1ccc2nc(-c3ccco3)c(-c3ccco3)nc2c1`, the entry is “inactive”; as for `CCOc1cc(/C=N/NC(=O)CCc2n[nH]c(=O)[nH]c2=O)ccc1O`, 9.46 µM (active); as for `Nc1ccc(OCCCc2c(N)nc(N)nc2N)cc1`, 6.58 µM (active).
Regarding `CC(C)n1c(=S)[nH]c2c1c(=O)[nH]c(=O)n2C`, the IC50 was 92 µM (active).
On to `CCOc1cc(NS(=O)(=O)c2ccc(NC(C)=O)cc2)c(OCC)cc1NC(=O)c1cccs1`, for which the half-maximal inhibitory concentration (IC50) was 7.08 µM (active).
As for `O=c1oc2c3c4c(cc2s1)CCCN4CCC3`, the entry is “inactive”; as for `CCCOCC1CC(CCc2nc(=S)[nH][nH]2)C(=O)O1` (stereo unspecified), “inactive”.
Consider `CCCCn1nnnc1SCC(=O)Nc1ccc(N(C)C)cc1`, for which the IC50 was 3.37 µM (active).
On to `FC(F)(F)c1ccc(Cl)c(-n2c(-c3cc(-c4ccco4)[nH]n3)n[nH]c2=S)c1`, for which the IC50 result is “inactive”.
For `CCn1c2ccccc2c2cc(NC(=O)CSc3nnc(C4CC4)n3Cc3ccco3)ccc21` the value was “inactive”; for `COc1cccc(NS(=O)(=O)c2ccc3c(c2)C2C=CCC2C(c2ccc(C(=O)O)cc2)N3)c1` (stereo unspecified), “inactive”; for `Nc1ccc(NC(=O)NC2CCCCC2)cc1`, 9.21 µM (active).
As for `Cc1ccc(-c2nnc(Nc3ccc(O)cc3)c3ccccc23)cc1S(=O)(=O)NCCO`, the figure is 5.63 µM (active).
For `O=C(CN1CCN(S(=O)(=O)c2ccc(F)cc2)CC1)c1ccc(O)c(O)c1` the value was 7.5 µM (active); for `CCOc1cc(/C=C2\C(=N)N3N=CSC3=NC2=O)ccc1OS(=O)(=O)c1ccccc1`, “inactive”; for `c1coc(-c2nc3ccccc3nc2-c2ccco2)c1`, “inactive”.
As to `CC(C)(C)n1nnnc1C(c1ccncc1)N1CCN(c2ccc(O)cc2)CC1` (stereo unspecified), the IC50 is 6.75 µM (active).
As for `COC(=O)/C=C/C(=O)Nc1ccc(O)c(Cl)c1`, the figure is 6.19 µM (active).
As for `COc1ccc(S(=O)(=O)c2c(N)n(Cc3ccco3)c3nc4ccccc4nc23)cc1`, the entry is “inactive”; as for `O=C(CSC1=NS(=O)(=O)c2ccccc21)Nc1ccccc1`, “inactive”; as for `O=C(CCl)Nc1ccc(N2CCCCCC2)cc1`, 0.76 µM (active).
For `O=C(Cn1c(=O)oc2ccccc21)Nc1n[nH]c(=S)s1` the value was 88.8 µM (active).

Source of the values: PubChem BioAssay AID2501 (Southern Research Specialized Biocontainment Screening …, 2010).
